According to the supplement of paper PMC11732987, “Enantioselective OTUD7B fragment discovery through chemoproteomics screening and high-throughput optimisation” (Communications Chemistry, 2025):

Assays:
Experiment in all cases: log2 ratio of Biotin-Ahx-Ub-VS probe labelling (fragment/DMSO); higher = less target engagement (more negative = stronger competition), active = hit call of the paper (q ≤ 0.05, log2 ratio ≤ -1)
Conditions in all cases: compound concentration: 200 uM; treatment time: 3 h
OTUD6B = target: T1, OTUD6B (UniProt Q8N6M0)
T1 sequence (whole entry): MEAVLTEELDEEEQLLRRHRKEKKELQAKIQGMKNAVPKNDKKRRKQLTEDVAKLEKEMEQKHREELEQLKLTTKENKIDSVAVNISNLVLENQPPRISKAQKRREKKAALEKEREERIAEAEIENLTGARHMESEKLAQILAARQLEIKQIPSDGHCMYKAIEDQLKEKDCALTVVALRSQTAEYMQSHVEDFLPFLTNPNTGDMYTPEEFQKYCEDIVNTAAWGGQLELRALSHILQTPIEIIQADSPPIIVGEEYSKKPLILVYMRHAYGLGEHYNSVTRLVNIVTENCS
Method in brief: (§1)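 HEK293T lysate (495 µg per sample, in Tris/CHAPS/IGEPAL buffer with protease inhibitors) was exposed in triplicate for 3 h to fragment at 200 µM or to vehicle, then to Biotin-Ahx-Ub-VS at 0.5 µM final for 1 h. Labelled DUBs were enriched on NeutrAvidin, digested with LysC and trypsin, and analysed by diaPASEF LC-MS/MS. Spectronaut label-free quantities were normalised to the global median, and values are average log2 ratios of fragment over vehicle from an unpaired t-test. Only proteins with ≥2 unique peptides were used.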

OTUD7B = target: T2, OTUD7B (UniProt Q6GQQ9)
T2 sequence (whole entry): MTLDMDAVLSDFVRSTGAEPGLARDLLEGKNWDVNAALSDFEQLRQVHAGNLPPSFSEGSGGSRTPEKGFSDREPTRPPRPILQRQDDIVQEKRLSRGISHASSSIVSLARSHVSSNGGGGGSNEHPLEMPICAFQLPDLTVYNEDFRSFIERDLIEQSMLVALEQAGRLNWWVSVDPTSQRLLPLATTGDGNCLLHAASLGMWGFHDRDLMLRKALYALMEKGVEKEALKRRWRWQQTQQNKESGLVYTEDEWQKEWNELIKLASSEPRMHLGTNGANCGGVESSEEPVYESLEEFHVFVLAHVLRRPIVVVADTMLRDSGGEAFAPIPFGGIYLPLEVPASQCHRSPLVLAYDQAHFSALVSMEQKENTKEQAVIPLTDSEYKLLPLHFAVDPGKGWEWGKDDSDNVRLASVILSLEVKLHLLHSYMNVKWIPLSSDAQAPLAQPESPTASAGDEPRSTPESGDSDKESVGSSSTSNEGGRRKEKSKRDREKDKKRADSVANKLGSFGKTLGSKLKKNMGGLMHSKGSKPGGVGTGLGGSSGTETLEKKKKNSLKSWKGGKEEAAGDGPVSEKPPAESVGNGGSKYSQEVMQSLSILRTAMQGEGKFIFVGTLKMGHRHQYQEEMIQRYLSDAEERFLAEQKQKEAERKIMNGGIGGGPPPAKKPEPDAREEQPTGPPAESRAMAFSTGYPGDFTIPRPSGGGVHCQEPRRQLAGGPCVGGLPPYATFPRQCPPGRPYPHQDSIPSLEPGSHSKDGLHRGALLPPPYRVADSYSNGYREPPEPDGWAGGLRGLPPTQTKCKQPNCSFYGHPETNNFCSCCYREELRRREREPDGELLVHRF
Method in brief: as §1

PRPF8 = PRPF8 (UniProt Q6P2Q9)
Method in brief: as §1

PSMD7 = target: T3, PSMD7 (UniProt P51665)
T3 sequence (whole entry): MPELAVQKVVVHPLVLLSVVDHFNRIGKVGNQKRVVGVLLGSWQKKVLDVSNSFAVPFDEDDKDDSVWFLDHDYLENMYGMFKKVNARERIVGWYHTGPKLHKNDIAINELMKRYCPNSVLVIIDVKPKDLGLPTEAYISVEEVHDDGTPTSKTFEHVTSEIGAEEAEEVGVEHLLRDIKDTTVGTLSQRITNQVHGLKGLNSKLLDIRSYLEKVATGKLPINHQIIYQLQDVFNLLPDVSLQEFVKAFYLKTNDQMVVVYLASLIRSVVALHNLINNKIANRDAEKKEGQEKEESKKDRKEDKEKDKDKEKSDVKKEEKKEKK
Method in brief: as §1

UCHL1 = UCHL1 (UniProt P09936)
UCHL1, sequence (P09936 whole entry, looked up): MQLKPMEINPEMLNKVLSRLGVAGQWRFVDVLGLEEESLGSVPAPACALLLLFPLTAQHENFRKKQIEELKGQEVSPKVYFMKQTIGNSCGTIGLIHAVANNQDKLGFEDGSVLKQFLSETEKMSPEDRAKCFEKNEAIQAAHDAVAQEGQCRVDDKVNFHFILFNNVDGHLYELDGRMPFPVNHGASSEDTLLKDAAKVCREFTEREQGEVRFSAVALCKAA
Method in brief: as §1

UCHL3 = target: T4, UCHL3 (UniProt P15374)
T4 sequence (whole entry): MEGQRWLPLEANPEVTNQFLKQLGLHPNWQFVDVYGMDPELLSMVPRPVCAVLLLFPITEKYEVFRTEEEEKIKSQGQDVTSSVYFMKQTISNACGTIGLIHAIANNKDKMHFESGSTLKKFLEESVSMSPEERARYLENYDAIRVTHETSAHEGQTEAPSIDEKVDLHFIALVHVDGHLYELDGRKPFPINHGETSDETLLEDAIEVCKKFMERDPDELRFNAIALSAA
Method in brief: as §1

UCHL5 = target: T5, UCHL5 (UniProt Q9Y5K5)
T5 sequence (whole entry): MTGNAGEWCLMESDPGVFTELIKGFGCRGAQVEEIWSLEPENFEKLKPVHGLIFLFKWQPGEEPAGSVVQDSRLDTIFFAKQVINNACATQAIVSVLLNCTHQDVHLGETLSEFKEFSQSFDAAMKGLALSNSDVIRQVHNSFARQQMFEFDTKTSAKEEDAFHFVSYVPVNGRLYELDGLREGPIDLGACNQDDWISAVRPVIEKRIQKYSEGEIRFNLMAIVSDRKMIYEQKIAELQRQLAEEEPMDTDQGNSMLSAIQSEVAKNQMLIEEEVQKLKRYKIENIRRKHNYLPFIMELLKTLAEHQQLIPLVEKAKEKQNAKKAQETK
Method in brief: as §1

USP10 = USP10 (UniProt Q14694)
USP10, sequence (Q14694 whole entry): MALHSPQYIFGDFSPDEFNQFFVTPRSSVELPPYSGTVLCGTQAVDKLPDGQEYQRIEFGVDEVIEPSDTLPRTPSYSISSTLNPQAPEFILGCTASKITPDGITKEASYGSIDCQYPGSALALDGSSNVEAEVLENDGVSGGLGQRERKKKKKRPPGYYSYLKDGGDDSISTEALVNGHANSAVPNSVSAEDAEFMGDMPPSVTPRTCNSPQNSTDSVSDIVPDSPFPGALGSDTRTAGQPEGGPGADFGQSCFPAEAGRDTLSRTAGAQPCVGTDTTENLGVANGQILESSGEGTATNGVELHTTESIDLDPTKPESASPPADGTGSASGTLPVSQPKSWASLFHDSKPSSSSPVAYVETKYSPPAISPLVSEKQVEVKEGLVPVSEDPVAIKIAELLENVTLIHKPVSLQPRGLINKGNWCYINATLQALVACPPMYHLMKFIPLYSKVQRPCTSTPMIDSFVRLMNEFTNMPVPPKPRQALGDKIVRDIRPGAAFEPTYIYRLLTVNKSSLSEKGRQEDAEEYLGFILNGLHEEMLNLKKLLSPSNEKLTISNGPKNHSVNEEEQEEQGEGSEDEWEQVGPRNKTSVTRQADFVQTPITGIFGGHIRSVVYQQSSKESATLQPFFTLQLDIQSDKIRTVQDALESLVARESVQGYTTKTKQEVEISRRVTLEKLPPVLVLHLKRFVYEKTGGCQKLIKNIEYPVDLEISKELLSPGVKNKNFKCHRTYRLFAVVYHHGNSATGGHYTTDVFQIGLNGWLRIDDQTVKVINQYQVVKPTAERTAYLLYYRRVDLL
Method in brief: as §1

USP15 = target: T6, USP15 (UniProt Q9Y4E8)
T6 sequence (whole entry): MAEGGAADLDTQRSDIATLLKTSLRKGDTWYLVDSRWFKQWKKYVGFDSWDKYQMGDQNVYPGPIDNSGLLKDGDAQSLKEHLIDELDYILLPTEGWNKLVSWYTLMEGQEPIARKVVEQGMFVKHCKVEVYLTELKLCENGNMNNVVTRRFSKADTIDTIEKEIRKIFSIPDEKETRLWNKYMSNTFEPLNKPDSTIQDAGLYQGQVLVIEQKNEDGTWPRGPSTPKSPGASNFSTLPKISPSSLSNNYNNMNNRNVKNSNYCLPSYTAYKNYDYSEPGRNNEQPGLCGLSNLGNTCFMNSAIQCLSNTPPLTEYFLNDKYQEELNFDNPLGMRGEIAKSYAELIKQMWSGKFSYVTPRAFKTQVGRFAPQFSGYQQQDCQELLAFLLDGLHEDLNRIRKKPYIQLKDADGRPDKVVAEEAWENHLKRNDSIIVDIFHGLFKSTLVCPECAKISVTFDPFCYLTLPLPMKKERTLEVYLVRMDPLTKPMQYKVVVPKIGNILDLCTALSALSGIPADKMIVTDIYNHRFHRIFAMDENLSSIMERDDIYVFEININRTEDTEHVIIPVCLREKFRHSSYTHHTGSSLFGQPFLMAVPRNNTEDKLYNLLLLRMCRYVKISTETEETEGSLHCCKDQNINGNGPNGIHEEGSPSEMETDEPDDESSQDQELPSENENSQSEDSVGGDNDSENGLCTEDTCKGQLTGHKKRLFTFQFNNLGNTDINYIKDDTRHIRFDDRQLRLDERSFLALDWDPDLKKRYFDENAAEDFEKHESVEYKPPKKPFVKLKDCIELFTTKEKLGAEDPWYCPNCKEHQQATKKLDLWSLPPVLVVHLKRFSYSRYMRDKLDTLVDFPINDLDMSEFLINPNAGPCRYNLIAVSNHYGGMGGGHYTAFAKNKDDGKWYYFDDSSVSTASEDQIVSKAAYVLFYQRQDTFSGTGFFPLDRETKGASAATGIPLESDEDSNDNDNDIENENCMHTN
Method in brief: as §1

USP16 = USP16 (UniProt Q9Y5T5)
USP16, sequence (Q9Y5T5 whole entry, looked up): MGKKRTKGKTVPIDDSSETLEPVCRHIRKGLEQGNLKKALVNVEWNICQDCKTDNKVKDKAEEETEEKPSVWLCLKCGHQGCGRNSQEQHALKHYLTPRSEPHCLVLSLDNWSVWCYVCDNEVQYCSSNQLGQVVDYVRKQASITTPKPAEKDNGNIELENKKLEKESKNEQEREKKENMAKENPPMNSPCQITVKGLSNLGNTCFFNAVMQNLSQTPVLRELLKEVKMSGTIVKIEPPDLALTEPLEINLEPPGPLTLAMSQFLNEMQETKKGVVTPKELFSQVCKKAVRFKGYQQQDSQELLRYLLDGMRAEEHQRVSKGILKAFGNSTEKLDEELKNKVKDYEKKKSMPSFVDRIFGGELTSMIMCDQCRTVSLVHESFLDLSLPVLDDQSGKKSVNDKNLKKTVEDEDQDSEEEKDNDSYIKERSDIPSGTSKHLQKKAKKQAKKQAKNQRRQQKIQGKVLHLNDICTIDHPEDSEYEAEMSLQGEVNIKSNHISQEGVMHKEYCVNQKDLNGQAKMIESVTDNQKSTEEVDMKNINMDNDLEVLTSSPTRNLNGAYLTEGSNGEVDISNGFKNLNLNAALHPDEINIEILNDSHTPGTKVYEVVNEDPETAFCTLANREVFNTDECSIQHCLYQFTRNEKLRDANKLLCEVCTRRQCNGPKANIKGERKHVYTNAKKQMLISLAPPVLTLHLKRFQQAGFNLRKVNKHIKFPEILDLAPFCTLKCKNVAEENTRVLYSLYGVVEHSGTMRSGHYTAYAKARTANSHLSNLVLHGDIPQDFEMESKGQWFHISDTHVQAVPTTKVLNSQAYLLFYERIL
Method in brief: as §1

Measured: log2 ratio of Biotin-Ahx-Ub-VS probe labelling

Cc1ccn2cc(CNC(=O)CCl)nc2c1.Cl
inactive: OTUD6B -0.283 | OTUD7B -0.682 | PRPF8 0.0356 | PSMD7 -0.104 | UCHL1 -0.67 | UCHL3 -0.0928 | UCHL5 -0.311 | USP10 0.0849 | USP15 -0.244 | USP16 0.0424
